Measured values from PubChem BioAssay (EPA / NIEHS).
“And” between values parts separate entries of the source, which are not always exact repeats. Identical values can stand only once. Records with an inconclusive call do not appear. Some compounds were tested as several samples or in several runs, with calls that do not always agree. The source made the active and inactive calls. How the source made its calls, unless noted: active means hit-call score of the fitted dose curve at least 0.9, where 1 is the maximum; inactive means score below 0.9.

Experiments:
[1] = read-out: Interleukin-1 alpha (IL1a), IL1A (gene 3552); test: BSK_LPS_IL1a: BioMAP Diversity Plus: LPS Assay for Interleukin-1 alpha (IL1a) Biomarker Activity (AID 2283080); details: primary human HUVEC with PBMC; actives raise or lower the signal
In short: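 HUVEC/PBMC co-culture, LPS system; 24 h after dosing; IL-1a by ELISA; gain or loss of signal fitted bidirectionally vs DMSO baseline.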

[2] = read-out: Monocyte Chemoattractant Protein-1 (MCP1), CCL2 (gene 6347); test: BSK_LPS_MCP1: BioMAP Diversity Plus: LPS Assay for Monocyte Chemoattractant Protein-1 (MCP1) Biomarker Activity (AID 2283081); details: primary human HUVEC with PBMC; actives raise or lower the signal;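 on AC50: secreted MCP-1 protein quantified by ELISA in culture supernatant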
In short: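 ELISA read-out of MCP-1 after 24 h chemical dosing of a human umbilical vein endothelial cell/peripheral blood mononuclear cell co-culture stimulated with LPS. Gain or loss of signal fitted relative to DMSO controls.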

[3] = BSK_LPS_PGE2: BioMAP Diversity Plus: LPS Assay for Prostaglandin E2 (PGE2) Biomarker Activity (AID 2283082); details: primary human HUVEC with PBMC; actives raise or lower the signal
In short: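 ELISA read-out of PGE2 from human umbilical vein endothelial cells co-cultured with peripheral blood mononuclear cells under LPS, 24 h post-dose. Gain or loss of signal scored relative to DMSO baseline.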

[4] = read-out: Macrophage colony-stimulating factor (MCSF), CSF1 (gene 1435); test: BSK_LPS_MCSF: BioMAP Diversity Plus: LPS Assay for Macrophage colony-stimulating factor (MCSF) Biomarker Activity (AID 2283083); details: primary human HUVEC with PBMC; actives raise or lower the signal
In short: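 HUVEC + PBMC co-culture (human primary), 24 h post-dose; M-CSF by ELISA; gain/loss of signal fitted bidirectionally vs DMSO baseline.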

[5] = read-out: Tissue Factor, F3 (gene 2152); test: BSK_LPS_TissueFactor: BioMAP Diversity Plus: LPS Assay for Tissue Factor Biomarker Activity (AID 2283084); details: primary human HUVEC with PBMC; actives raise or lower the signal
In short: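 HUVEC/PBMC co-culture, LPS-activated; CD142 ELISA read 24 h post-dose; bidirectional curve fit vs DMSO negative control.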

[6] = read-out: Tumor necrosis factor (Homo sapiens) (UniProt P01375); test: BSK_LPS_TNFa: BioMAP Diversity Plus: LPS Assay for Tumour Necrosis Factor alpha (TNFa) Biomarker Activity (AID 2283085); details: primary human HUVEC with PBMC; actives raise or lower the signal;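 on AC50: TNFa protein level quantified by ELISA in the co-culture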
In short: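 HUVEC/PBMC co-culture, LPS-stimulated; 24 h post-dose; TNFa by ELISA; gain or loss of signal fitted bidirectionally vs DMSO baseline.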

[7] = read-out: Vascular cell adhesion molecule 1 (VCAM1), VCAM1 (gene 7412); test: BSK_LPS_VCAM1: BioMAP Diversity Plus: LPS Assay for Vascular cell adhesion molecule 1 (VCAM1) Biomarker Activity (AID 2283086); details: primary human HUVEC with PBMC; actives raise or lower the signal
In short: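 ELISA read-out of VCAM-1 at 24 h post-dosing in an LPS-driven HUVEC/PBMC primary human co-culture; gain or loss of signal fitted bidirectionally against DMSO baseline. Cytotoxicity tracked in parallel cultures by SRB total-protein staining.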

[8] = read-out: CD38, CD38 (gene 952); test: BSK_SAg_CD38: BioMAP Diversity Plus: SAg Assay for CD38 Biomarker Activity (AID 2283087); details: primary human HUVEC with PBMC; actives raise or lower the signal
In short: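 Measures CD38 on a human endothelial/PBMC co-culture driven by SEB and TSST-1, 24 h after compound exposure, using ELISA with fluorescence detection; DMSO defines baseline for bidirectional curve fitting.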

[9] = read-out: CD40, CD40 (gene 958); test: BSK_SAg_CD40: BioMAP Diversity Plus: SAg Assay for CD40 Biomarker Activity (AID 2283088); details: primary human HUVEC with PBMC; actives raise or lower the signal
In short: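 HUVEC/PBMC co-culture, 24 h post-dose; CD40 by ELISA, fluorescence intensity; bidirectional fit vs DMSO negative control.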

[10] = read-out: CD69, CD69 (gene 969); test: BSK_SAg_CD69: BioMAP Diversity Plus: SAg Assay for CD69 Biomarker Activity (AID 2283089); details: primary human HUVEC with PBMC; actives raise or lower the signal;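 on AC50: cell surface CD69 protein quantified by ELISA with fluorescence detection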
In short: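 Endothelial/PBMC co-culture; chemical added; 24 h incubation; CD69 ELISA with fluorescence detection; bidirectional fit vs DMSO.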

[11] = read-out: Monocyte Chemoattractant Protein-1 (MCP1), CCL2 (gene 6347); test: BSK_SAg_MCP1: BioMAP Diversity Plus: SAg Assay for Monocyte Chemoattractant Protein-1 (MCP1) Biomarker Activity (AID 2283090); details: primary human HUVEC with PBMC; actives raise or lower the signal
In short: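 Values derive from bidirectional fitting of ELISA-measured MCP1 against DMSO controls. Readings were taken 24 h after dosing human vascular endothelial cells co-cultured with peripheral blood mononuclear cells under superantigen stimulation.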

[12] = read-out: E-selectin (Homo sapiens) (UniProt P16581); test: BSK_SAg_Eselectin: BioMAP Diversity Plus: SAg Assay for Eselectin Biomarker Activity (AID 2283091); details: primary human HUVEC with PBMC; actives raise or lower the signal
In short: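 E-selectin ELISA readout at 24 h post-dosing in human umbilical vein endothelial cell/PBMC co-culture; gain or loss of signal fitted relative to DMSO baseline.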

[13] = read-out: Monokine induced gamma interferon (MIG), CXCL9 (gene 4283); test: BSK_SAg_MIG: BioMAP Diversity Plus: SAg Assay for Monokine induced gamma interferon (MIG) Biomarker Activity (AID 2283092); details: primary human HUVEC with PBMC; actives raise or lower the signal
In short: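 Measures CXCL9 protein by ELISA in a human vascular primary-cell co-culture (umbilical vein endothelium with PBMC) 24 h after chemical addition. Activity is scored up or down from the DMSO control.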

[14] = BSK_SAg_PBMCCytotoxicity: PBMC Cytotoxicity Assessment in the BioMAP Diversity Plus: SAg Assay (AID 2283093); details: primary human HUVEC with PBMC;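 further: PBMC viability measured as Alamar Blue reduction fluorescence at 546/580 nm; fitted both ways against DMSO so a hit may be loss or gain of signal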
In short: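 Alamar Blue reduction (6 h, 546/580 nm) reports PBMC cytotoxicity after 90 h superantigen activation (SEB, TSST-1; 20 ng/mL final each) with 1 h compound pre-treatment. Gain or loss of signal fitted versus DMSO.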

[15] = BSK_SAg_Proliferation: Cell Proliferation Assessment in the BioMAP Diversity Plus: SAg Assay (AID 2283095); details: primary human HUVEC with PBMC;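 further: relative cell number as total protein by SRB absorbance in sub-confluent culture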
In short: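 HUVEC/PBMC co-culture, 96-well. TCA-fixed (10%), 0.1% SRB stain, A560 at 96 h. Protein content used as viability readout; bidirectional fitting vs DMSO control.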

[16] = BSK_SAg_SRB: Viability Assessment in the BioMAP Diversity Plus: SAg Assay (AID 2283096); details: primary human HUVEC with PBMC;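 further: cells read one day after compound addition; hits may be either gain or loss of signal compared with DMSO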
In short: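 This overt-cytotoxicity endpoint quantifies protein in human endothelial/PBMC co-cultures at 24 h using SRB absorbance (560 nm) after trichloroacetic acid fixation. Values reflect signal change from the DMSO negative control, fitted bidirectionally.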

[17] = read-out: Interleukin-8 (IL8), CXCL8 (gene 3576); test: BSK_SAg_IL8: BioMAP Diversity Plus: SAg Assay for Interleukin-8 (IL8) Biomarker Activity (AID 2283094); details: primary human HUVEC with PBMC; actives raise or lower the signal
In short: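 HUVEC/PBMC co-culture, 24 h post-dose; IL-8 by ELISA. Gain or loss of signal fitted bidirectionally vs DMSO baseline.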

[18] = target: human CYP2D6, CYP2D6 (gene 1565) (UniProt P10635); test: NVS_ADME_hCYP2D6: NovaScreen (NVS) CYP450-related Enzyme Activity (ADME) Assay for human CYP2D6 (AID 2283107; active means hit-call score of the fitted dose curve at least 0.9, where 1 is the maximum)
Sequence of human CYP2D6, CYP2D6 (gene 1565) (P10635 whole entry, looked up): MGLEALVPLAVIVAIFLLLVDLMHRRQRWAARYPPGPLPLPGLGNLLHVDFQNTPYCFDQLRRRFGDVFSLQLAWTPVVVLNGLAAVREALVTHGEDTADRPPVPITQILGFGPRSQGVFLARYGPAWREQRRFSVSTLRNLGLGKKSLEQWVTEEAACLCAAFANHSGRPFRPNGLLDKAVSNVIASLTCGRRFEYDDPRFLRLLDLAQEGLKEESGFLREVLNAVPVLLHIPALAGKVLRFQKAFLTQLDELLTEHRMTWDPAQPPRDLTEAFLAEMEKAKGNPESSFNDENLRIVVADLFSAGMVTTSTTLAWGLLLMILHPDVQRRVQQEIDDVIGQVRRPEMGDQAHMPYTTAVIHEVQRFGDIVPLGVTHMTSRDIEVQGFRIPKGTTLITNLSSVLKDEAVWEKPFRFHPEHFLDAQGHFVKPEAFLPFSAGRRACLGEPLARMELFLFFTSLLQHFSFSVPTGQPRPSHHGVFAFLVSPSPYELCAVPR
In short: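 Fluorescence intensity read 1 h post-dosing; insect-cell-expressed recombinant protein with fluorogenic substrate, no cells. Activity is scored as signal loss relative to acetonitrile baseline, first at a single 10 uM concentration in duplicate, then as concentration series for confirmed actives.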

[19] = target: Cytochrome P450 3A4 (Homo sapiens) (UniProt P08684); test: NVS_ADME_hCYP3A4: NovaScreen (NVS) CYP450-related Enzyme Activity (ADME) Assay for human CYP3A4 (AID 2283110; active means hit-call score of the fitted dose curve at least 0.9, where 1 is the maximum)
Sequence of Cytochrome P450 3A4 (Homo sapiens) (P08684 whole entry, looked up): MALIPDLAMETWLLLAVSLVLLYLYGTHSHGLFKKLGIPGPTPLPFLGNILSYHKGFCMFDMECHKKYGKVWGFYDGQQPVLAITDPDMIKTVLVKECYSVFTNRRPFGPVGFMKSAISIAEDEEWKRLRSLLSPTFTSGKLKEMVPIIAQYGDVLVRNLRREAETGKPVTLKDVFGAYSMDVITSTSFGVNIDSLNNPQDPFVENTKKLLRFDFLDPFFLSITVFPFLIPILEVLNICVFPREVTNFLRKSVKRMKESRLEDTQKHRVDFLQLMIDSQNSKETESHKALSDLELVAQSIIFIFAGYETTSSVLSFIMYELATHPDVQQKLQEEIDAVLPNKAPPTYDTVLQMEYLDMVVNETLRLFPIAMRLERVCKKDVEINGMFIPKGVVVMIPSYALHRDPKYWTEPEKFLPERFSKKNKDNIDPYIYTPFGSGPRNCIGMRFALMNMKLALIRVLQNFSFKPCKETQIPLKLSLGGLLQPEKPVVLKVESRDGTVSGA
In short: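 Activity is derived from decreased fluorescence intensity relative to acetonitrile, measured 0.33 hour after dosing insect-cell-expressed CYP3A4 in a cell-free format. Screening used 10 uM in duplicate before concentration-response follow-up.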

Measured: AC50

Sequence of E-selectin (Homo sapiens) (P16581 whole entry, looked up): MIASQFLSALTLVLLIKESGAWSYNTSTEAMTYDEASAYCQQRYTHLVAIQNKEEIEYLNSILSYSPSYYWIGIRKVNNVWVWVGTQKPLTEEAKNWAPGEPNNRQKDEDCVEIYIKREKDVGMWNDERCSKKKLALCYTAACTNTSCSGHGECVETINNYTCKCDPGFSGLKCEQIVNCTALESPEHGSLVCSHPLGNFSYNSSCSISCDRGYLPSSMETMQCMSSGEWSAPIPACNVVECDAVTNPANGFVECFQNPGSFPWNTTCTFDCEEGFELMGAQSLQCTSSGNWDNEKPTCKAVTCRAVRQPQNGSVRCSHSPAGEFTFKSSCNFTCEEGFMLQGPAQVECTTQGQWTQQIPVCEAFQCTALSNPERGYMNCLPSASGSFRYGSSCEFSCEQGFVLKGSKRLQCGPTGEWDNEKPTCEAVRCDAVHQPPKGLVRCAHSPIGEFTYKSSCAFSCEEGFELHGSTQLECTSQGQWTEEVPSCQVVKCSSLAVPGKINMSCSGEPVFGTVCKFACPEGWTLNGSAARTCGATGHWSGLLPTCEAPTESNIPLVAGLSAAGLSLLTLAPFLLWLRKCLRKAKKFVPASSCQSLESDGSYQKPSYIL
Sequence of Tumor necrosis factor (Homo sapiens) (P01375 whole entry, looked up): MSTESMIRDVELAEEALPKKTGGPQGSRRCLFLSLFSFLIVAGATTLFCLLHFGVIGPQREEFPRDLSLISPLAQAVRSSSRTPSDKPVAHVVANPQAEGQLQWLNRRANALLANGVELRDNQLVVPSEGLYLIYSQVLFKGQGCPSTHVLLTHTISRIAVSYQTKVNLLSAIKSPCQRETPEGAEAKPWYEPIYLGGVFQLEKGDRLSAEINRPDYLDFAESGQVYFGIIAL

FC(F)(F)C(F)(F)C(F)(F)C(F)(F)C(F)(F)CCI
inactive: [1] | [2] | [3] | [4] | [5] | [6] | [7] | [8] | [9] | [10] | [11] | [12] | [13] | [14] | [15] | [16]
active: [15] 44 µM

C#C[C@]1(O)CC[C@H]2[C@@H]3CCc4cc(OC)ccc4[C@H]3CC[C@@]21C
active: [1] 31.1 µM | [2] 0.0185 µM | [6] 34.6 µM | [8] 27.1 µM | [10] 15.2 µM | [15] 30.4 µM
not listed: [14] | [17] | [18] | [19]
inactive: all other assays above

CCCCCCCCCCCCCCCC[N+](C)(C)Cc1ccccc1
inactive: [3]
active: [1] 9.26 µM | [2] 11.4 µM | [4] 1.74 µM | [5] 10.7 µM | [6] 3.79 µM | [7] 3.77 µM | [8] 13 µM | [9] 14.7 µM | [10] 12.4 µM | [11] 2.97 µM | [12] 20 µM | [13] 2.96 µM | [17] 10 µM | [15] 0.456 µM | [16] 5.21 µM | [18] 0.401 µM

CC(=O)Nc1ccc(N=Nc2cc(C)ccc2O)cc1
active: [7] 5.06 µM | [8] 7.17 µM | [10] 5.73 µM | [15] 11 µM | [18] 2.96 µM | [19] 5 µM
not listed: [14]
inactive: all other assays above

CCCCNc1ccccc1
not listed: [17] | [18] | [19]
inactive: all other assays above

N=C(N)C(F)(F)C(F)(F)C(F)(F)C(F)(F)C(F)(F)C(F)(F)C(F)(F)F
active: [2] 45.8 µM | [4] 47 µM | [6] 33.1 µM | [7] 40.3 µM | [8] 53.6 µM | [9] 54.7 µM | [10] 51 µM | [11] 55 µM | [12] 48.3 µM | [13] 55.4 µM | [15] 45 µM and 47.4 µM | [16] 53 µM
inactive: [2] | [3] | [4] | [5] | [6] | [7] | [8] | [9] | [10] | [11] | [12] | [13] | [16]
